Screen size: about 1,100 compounds; about 350 (32%) were called active. A selection follows. Results with a measured potency or affinity are listed apart. Values without a mark were called inactive. No rule for the calls is given here.
Assay: CEM21 lymphoblast cell cytotoxicity, dose response, cytotoxicity control for viral fusion inhibitor project, CellTiter-Glo luminescence, cherry-picked (AID 652042)
Conditions: CEM21 cells viability, CellTiter-Glo ATP luminescence, 24 h; series mostly up to 35 µM; activity change, negative = cytotoxicity: at the top concentration

Structure (SMILES)	activity change, negative = cytotoxicity
CC(OC(=O)c1ccc(NC(=O)CC#N)cc1)C(=O)NCCC1=CCCCC1 (stereo unspecified)	-9.3%
Cc1nc2ccccc2c2oc(C(=O)NCc3ccc4c(c3)OCO4)cc12	-2%
Cc1ccc(S(=O)(=O)NCC(=O)OCC(=O)NCc2ccc3c(c2)OCO3)cc1	9.32% [at 16 µM]
C[C@@]12C(=O)N(c3cccc(Cl)c3)C(=O)N1[C@H](c1ccc(Cl)cc1)[C@@H]1C(=O)N(C3CCCCC3)C(=O)[C@@H]12	-18.4%
CCCCCCCn1c(NC(=O)CC)nc2ccccc21	-26%
COc1ccc(C(O)c2nc3ccccc3n2C)cc1OC (stereo unspecified)	-1.11%
Cc1ccc2cc(C#N)c(NCCNC(=O)C3CCC3)nc2c1C	-0.969%
CC1=NN(C(=O)c2ccccc2)C(O)(c2ccc(Br)cc2)C1 (stereo unspecified)	-5.67%
Cc1ccc(S(=O)(=O)N(C)C[C@@H]2Oc3ccc(NC(=O)Cc4cn(C)c5ccccc45)cc3CC(=O)N([C@H](C)CO)C[C@@H]2C)cc1	-7.68%
CC(C)CNC(=O)c1ccccc1NC(=O)c1ccccc1N(C)S(=O)(=O)c1ccccc1	-4.43%
CNC[C@H]1Oc2c(NC(=O)Nc3cccc4ccccc34)cccc2C(=O)N([C@H](C)CO)C[C@H]1C	-11.5%
Cc1nc2ccc(NC(=O)c3cc(S(=O)(=O)N(C)c4ccccc4)ccc3Cl)cc2s1	-9.18%
CC(=O)c1c(C)[nH]c(C(=O)OCC(=O)Nc2ccc(Cl)c(S(=O)(=O)N(C)C)c2)c1C	-12%
CC[C@@]1(C(=O)OC)N[C@H](CN(C)C(=O)Nc2ccc(OC)cc2)[C@@H]2C(=O)N(Cc3ccccc3)C(=O)[C@@H]21	1.04%
COc1ccc(CCCC(=O)NCCc2ccccc2)c(C)c1	3.67%
COc1ccc(CCNC(=O)COC(=O)c2cccn2C)cc1	3.42%
CCOC(=O)c1c(C)[nH]c(C)c1C(=O)COC(=O)[C@@H](NC(=O)c1ccccc1OCC)C(C)C	-7.56%
COc1ccccc1N(C)S(=O)(=O)c1ccc(Cl)c(C(=O)NCC2(N(C)C)CCCCC2)c1	-3.25%
C[C@H](CO)N1C[C@H](C)[C@@H](CN(C)S(=O)(=O)c2ccc(F)cc2)Oc2ccc(NS(=O)(=O)c3cn(C)cn3)cc2CC1=O	-1.97%
CC(C)(C)N1C(=O)[C@H]2[C@@H](c3ccc(Br)cc3)N3C(=O)N(c4cccc(Cl)c4)C(=O)[C@@]3(C)[C@H]2C1=O	-7%
CC[C@@]12C(=O)N(c3cccc(F)c3)C(=O)N1[C@H](c1ccc(Br)cc1)[C@@H]1C(=O)N(C(C)(C)C)C(=O)[C@@H]12	-2.79%
Cc1cc(C)c2nc(C(F)(F)F)nc(N3CCN(C(=O)c4ccco4)CC3)c2c1	-15.5%

Structure (SMILES)	activity change, negative = cytotoxicity
CCC(NS(=O)(=O)c1c(C)[nH]c(=O)[nH]c1=O)C12CC3CC(CC(C3)C1)C2 (stereo unspecified)	-0.446%
COC(=O)C1=C(C)N(Cc2ccc(Cl)cc2)C(=S)NC1c1ccc(OC)cc1 (stereo unspecified)	-15.5%
CC1=C(C(=O)OCc2ccc3c(c2)OCO3)C(c2ccc(F)cc2)NC(=O)N1 (stereo unspecified)	-24.2%
CCN(CC)CCN(C(=O)c1cc(Cl)sc1Cl)c1nc2cc3c(cc2s1)OCO3	-6.58%
CCN(C[C@H]1N[C@@](C)(C(=O)OC)[C@H]2C(=O)N(Cc3ccccc3)C(=O)[C@@H]12)C(=O)Nc1ccc(C)cc1	0.443%
COc1ccc(S(=O)(=O)n2ccc(-c3ccc(OCCN(C)c4ccccn4)cc3)n2)cc1	-11%
S=c1nc[nH]c2c1[nH]c1ccc(Cl)cc12	4.8%
Clc1ccc2c(c1)C1=C(C(c3ccncc3)O2)C(c2ccc(Br)cc2)n2ncnc2N1 (stereo unspecified)	-15.2%
CCS(=O)(=O)N1Cc2ccccc2CC1C(=O)NCC12CC3CC(CC(C3)C1)C2 (stereo unspecified)	-8.57%
CCN1C[C@@H]2[C@@H]3C(=O)N(Cc4ccccc4)C(=O)[C@@H]3[C@](CC)(C1=O)N2C(=O)c1ccc(C(C)(C)C)cc1	-8.21%
C[C@@]12C(=O)N(Cc3ccc(F)cc3)CC(=O)N1[C@H]1c3cc(Cl)ccc3OC[C@@H]1[C@@H]2c1ccccc1	-14.9%
COc1ccc2c(c1)[C@H]1[C@H](CO2)[C@H](c2ccccc2)[C@]2(C)C(=O)Nc3cc(OC)c(OC)cc3C(=O)N12	-21.9%
O=C(O)c1cccc(COc2ccc3c(c2)CCC3)c1	-6.13%
COc1ccc([C@H]2/C=C\CN(C(=O)C3CC3)[C@@H](C)C(=O)N2Cc2ccc(F)cc2)cc1	-13%
CCC(C)(C)NC(=O)C(c1ccc(C)cc1)N(CC1CCCO1)C(=O)c1csnn1 (stereo unspecified)	-7.66%
O=C(CN1CCCN(Cc2ccc(F)cc2Cl)C1=O)NC1CCCCCCC1	-13.4%
CCN(CCn1cccn1)C(=O)CC1C(=O)NCCN1CCc1ccccc1 (stereo unspecified)	0.382%
O=C(C[C@H]1C[C@@H]2c3cc(NC(=O)C4CCC4)ccc3O[C@@H]2[C@@H](CO)O1)NCC(F)(F)F	0.34%
Cc1ccc(C)c(CS(=O)(=O)c2cn(CC(=O)N3CCC(C)CC3)c3ccccc23)c1	-0.307%
CCCCN1CC(=O)N2[C@H]3c4ccccc4OC[C@@H]3[C@H](c3ccccc3)[C@]2(C)C1=O	-0.526%
COc1cc(CSc2nnnn2-c2ccc(C)cc2)cc(OC)c1OC	-10.6%
Cc1ccc(-n2nnnc2SCn2nnc3ccccc3c2=O)c(C)c1	-14.6%

Structure (SMILES)	activity change, negative = cytotoxicity
O=C(NCc1ccccc1)[C@@H]1CCCN1C(=O)[C@@H]1CCCN1C(=O)c1cccc2ccccc12	-11.3%
Cc1ccc(S(=O)(=O)N2CCC(=O)N(CCOCc3ccc(C(F)(F)F)cc3)CC2)cc1	-20.8%
NC(=O)c1sc2nc3c(c(-c4ccccc4)c2c1N)CCC3	-5.51%
COc1ccc(N(CC(=O)NCCSCc2ccc(Cl)cc2)S(C)(=O)=O)cc1Cl	-10.3%
Cc1ccc(N2C(=O)N3[C@H](c4cccc(C)c4)[C@@H]4C(=O)N(Cc5ccccc5)C(=O)[C@@H]4[C@]3(C)C2=O)cc1	-4.42%
O=C(NCc1ccco1)c1ccc(Cn2c(=O)c3sccc3n(Cc3ccc(F)cc3)c2=O)cc1	-5.39%
CC(=O)Nc1ccc(C(=O)OCC(=O)NC(=O)NCc2ccccc2)cc1	0.697%
CCCOc1ccc(C(F)(F)F)cc1NC(=O)CCc1c(C)noc1C	-8.86%
CCN(C[C@H]1N[C@@](CC)(C(=O)OC)[C@H]2C(=O)N(Cc3ccccc3)C(=O)[C@@H]12)S(=O)(=O)c1ccc(OC)cc1	-6.24%
O=C1CC(C(=O)N(CC2CCCO2)C(C(=O)NC2CCCCC2)c2ccncc2)CS1 (stereo unspecified)	4.43%
OC1(c2ccc(OC(F)F)cc2)CSC(=Nc2cccnc2)N1C1CC1 (stereo unspecified)	-22.7%
Cc1noc(C)c1S(=O)(=O)N(C)C[C@@H]1Oc2ccc(NC(=O)NC3CCCCC3)cc2CC(=O)N([C@H](C)CO)C[C@@H]1C	-9.64% [at 30 µM]
C[C@H]1CN([C@@H](C)CO)C(=O)Cc2cc(NC(=O)Cc3ccccc3)ccc2O[C@H]1CN(C)S(=O)(=O)c1cccs1	1.15%
COc1ccc(S(=O)(=O)N(C)C[C@@H]2Oc3ccc(NC(=O)C4CCCCC4)cc3CC(=O)N([C@@H](C)CO)C[C@@H]2C)cc1	-3.64%
CC(C)(C)c1ccc(-c2noc(CCC(=O)NCC3CCCO3)n2)cc1 (stereo unspecified)	-13.5%
O=C(c1cc(COc2cccc(C(F)(F)F)c2)on1)N1CCC(c2ccncc2)CC1	-23.1%
CCCNC(=O)C[C@@H]1C[C@H]2c3cc(NC(=O)Cc4ccncc4)ccc3O[C@H]2[C@@H](CO)O1	1.01% [at 30 µM]
O=C(CCNC(=O)c1ccc(Br)cc1)NNC(=O)COc1ccccc1F	-0.033%
O=C(NCCc1ccccc1F)c1ccc2c(c1)OCCO2	-9.56%
COc1ccc(NS(=O)(=O)c2ccc3c(c2)OCCO3)cc1OC	-4.08%
Nc1c(S(=O)(=O)c2ccccc2)cnc2c(-c3ccc(F)cc3)cnn12	-10.5%
COC(=O)CNC(c1ccccc1)c1cc(C)ccc1NC(=O)CNC(=O)OCc1ccccc1 (stereo unspecified)	-14.7%

Structure (SMILES)	activity change, negative = cytotoxicity
COc1ccc(C(C(=O)NC(C)(C)C)N(CCC(C)C)C(=O)CCC(=O)Nc2cc(C)on2)cc1 (stereo unspecified)	-2.75%
CCN(CC)c1nc(Nc2ccccc2)nc(Oc2ccc(=O)[nH]n2)n1	4.68% [at 16 µM]
COc1ccc2c(c1)OC[C@H]1[C@H]2N2C(=O)CN(Cc3ccc(C)cc3)C(=O)[C@@]2(C)[C@H]1c1ccccc1	-14.1%
C[C@H]1NC(=O)[C@@]2(C)[C@H](c3ccccc3)[C@H]3COc4ccccc4[C@@H]3N2C1=O	7.71%
Cc1ccc(-n2nc3c(c2NC(=O)c2ccco2)CS(=O)C3)cc1 (stereo unspecified)	-4.33%
C=CCN1C(=S)CC(c2ccccc2)=Nc2ccccc21	-16%
O=C(c1ccc2c(c1)OCO2)N(CC1CCCO1)C1(C(=O)NC2CCCCC2)CCCCC1 (stereo unspecified)	-10.1%
CON(C)c1nc(OCCNC(=O)OCc2ccc(Cl)cc2C)nc(N(C)C)n1	-10.7%
Cc1ccc(C(=O)NCc2ccccn2)cc1S(=O)(=O)N1CCCCC1	5.44%
Cc1ccc(S(=O)(=O)N2CCCCC2)cc1C(=O)NCCC1=CCCCC1	-13.4%
O=S(=O)(NCC[C@@H]1CC[C@@H](NS(=O)(=O)c2ccccc2Cl)[C@H](CO)O1)c1ccc(Cl)cc1	-6.87%
O=S(=O)(NCC[C@H]1CC[C@H](NS(=O)(=O)c2ccccc2Cl)[C@H](CO)O1)c1ccc(Cl)cc1	-9.94% [at 30 µM]
COc1cc(-c2nc3oc4ccccc4c(=O)c3c(=O)n2Cc2ccco2)cc(OC)c1OC	-19.9%
CCOC(=O)c1c(CSc2ccsc2)n(C)c2cc(Br)c(O)c(CN(C)C)c12	-17.3%
CCOC(=O)c1c(CSc2cccs2)n(C)c2cc(Br)c(O)c(CN(C)C)c12	-24.1%
CCN(CC)S(=O)(=O)c1ccc(NC2c3ccccc3C(=O)N2Cc2ccc3c(c2)OCO3)cc1 (stereo unspecified)	-10.7%
O=S(=O)(NCCc1csc(-c2cccnc2)n1)c1ccc(Cl)s1	-5.88%
COc1cccc(/C=N/NC(=O)CC2C(=O)NN=C2C)c1O (stereo unspecified)	5.99%
CC(C)(C)OC(=O)N1CCc2onc(-c3ccc(Br)cc3)c2C1=O	4.49%
C=CC[n+]1c(-c2ccc(C)cc2)csc1NNC(=O)Nc1ccccc1	1.1% [at 8 µM]

Source: PubChem BioAssay AID652042 (Broad Institute, 2013)
